PubChem BioAssay (NCATS)
“And” between values parts separate entries of the source, which are not always exact repeats. Equal values may be shown once. Inconclusive results are not listed. The source made the active and inactive calls. Unless noted, the call rests on the fitted dose curve; in most records, active means well fitted curve in either direction with a large enough effect (not every such curve was filed as active); inconclusive means small, poorly fitted or top-dose-only effect, or another doubt; inactive means flat fitted curve, though single readings scatter.

What was measured:
[1] = AP1 Signaling Pathway (AID 357);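 further: ME-180 reporter cells stimulated with EGF at its EC50 level; on the % scale 0 is the no-effect control and ±100 the full control effect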
Method in brief: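 First, ME-180 AP-1-bla cells were cultured overnight at 37 °C in low-serum Opti-MEM. Next, titrated compounds with EC50 EGF were incubated 5 hours. Finally, CCF4 was added for 2.5 hours and the 460/530 nm ratio recorded.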

[2] = target: Cytochrome P450 1A2 (Homo sapiens) (UniProt P05177); test: p450-cyp1a2 (AID 410; calls by dose curve; further: potency means the concentration at half of the fitted maximal effect;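 on activity change, negative = inhibition: -100% = full effect of reference inhibitor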)
Method in brief: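 20nM CYP1A2 with 100uM Luciferin-ME (at Km) in 100mM KPO4; compound preincubated 10 min, NADPH regeneration added, 60 min at room temperature. Luciferin quantified by luminescence after detection reagent; normalized to 57 uM furafylline.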

[3] = NFAT Signaling Pathway (AID 444); details: Jurkat NFAT-bla M1, carbachol, beta-lactamase ratio, 5 h; at 17.2 µM (top of the series) unless noted;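 further: carbachol stimulus at about its EC50 of 1 µM final; on the % scale 0 is the no-effect control and ±100 the full control effect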
Method in brief: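 Jurkat cells with NFAT-driven β-lactamase reporter and co-expressed M1 receptor, stimulated with carbachol (final 1 uM, ~EC50), compound titration, 5 h at 37 °C. CCF4 loaded 1 h at RT; 460/530 nm ratio gave %activity and AC50.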

[4] = Stat Signaling Pathway (AID 446);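 further: ME-180 cervical cancer cells given 40 pM IL-6 alongside compound; SIE-controlled beta-lactamase reporter measured as 460/530 nm FRET emission ratio; on the % scale 0 is the no-effect control and ±100 the full control effect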
Method in brief: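 ME-180 cells carrying a SIE-driven beta-lactamase reporter are stimulated with 40 pM IL-6 for 5 h at 37C in the presence of compound. The 460/530 nm FRET substrate ratio is read after 2.5 h at RT. Data are normalised to 300 pM IL-6 and to 125 nM JAK inhibitor controls.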

[5] = target: Glucocorticoid receptor (Homo sapiens) (UniProt P04150); test: GR-GFP Redistribution (AID 450;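 active means compounds whose dose series gives a full or clear partial fitted curve of increased nuclear translocation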; further: potency means the concentration at half of the fitted maximal effect); details: U2OS GR-GFP nuclear translocation, laser cytometry, 2 h
[6] = target: Glucocorticoid receptor (Homo sapiens) (UniProt P04150); test: GR-EFC Redistribution (AID 451; calls by dose curve; further: potency means the concentration at half of the fitted maximal effect); details: CHO-K1 GR-EFC translocation, beta-gal luminescence, 2 h
Method in brief: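 CHO-K1 cells expressing nuclear EA and GR-ED fragments of b-gal; compounds titrated up to 46 uM final, 2 h at 37 C. GR nuclear translocation read as complemented b-gal luminescence after 1 h RT detection.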

[7] = target: Mitogen-activated protein kinase 10 (Mus musculus) (UniProt Q61831); test: JNK3 AlphaScreen Assay (AID 530);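 further: kinase came from lysate of stimulated human HepG2 cells; signal reports phosphorylation of biotinylated GST-cJun 1-79 at Ser73 with 10 µM ATP; on the % scale 0 is the no-effect control and ±100 the full control effect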
Method in brief: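 Pre-activated (IL-1β/TNFα) JNK3 in HepG2 lysates phosphorylates biotin-GST-cJun(1-79), 10 uM ATP; anti-phospho-cJun(Ser73) AlphaScreen read at room temperature, pH 7.6 Tris buffer. Compounds pre-incubated 15 min as titrations.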

[8] = Cell Viability - BJ (AID 421; calls by dose curve;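 further: potency means the concentration at half of the fitted maximal effect; cells exposed to compound for 40 hours at 37 °C before readout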); details: BJ fibroblast viability, qHTS
Method in brief: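 Normal human BJ foreskin fibroblasts, 1500/well in complete medium, treated 40 hr at 37 °C. Cellular ATP by CellTiter-Glo luminescence; normalized to DMSO and 100 uM tamoxifen, AC50 from Hill fit.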

[9] = Cell Viability - Jurkat (AID 426;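 active means dose-dependent loss of cell ATP signal giving a full or clear fitted curve, ranked by lower potency value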; further: potency means the concentration at half of the fitted maximal effect); details: qHTS
Method in brief: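 Jurkat (Clone E6-1) cells, 5000/well in complete medium, exposed to compounds for 40 hr at 37C; intracellular ATP measured by CellTiter-Glo luminescence after 20 min at room temperature. AC50 from Hill fits.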

[10] = Cell Viability - Hek293 (AID 427;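 active means compounds whose dose-response curve shows a full or clear partial loss of cell viability, called from curve shape rather than a numeric limit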;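 further: potency means the concentration at half of the fitted maximal effect; cells exposed to compound for 40 hours at 37 °C before reading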); details: qHTS
Method in brief: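 HEK293 cells in complete medium were exposed to compound for 40 hr at 37 °C, then cellular ATP was read by CellTiter-Glo luminescence. Data were normalized to DMSO (basal) and 100 uM tamoxifen (100% inhibition), and AC50 came from Hill fits.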

[11] = Cell Viability - HepG2 (AID 433; calls by dose curve;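 further: potency means the concentration at half of the fitted maximal effect; potency for ATP loss meaning cytotoxicity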); details: qHTS
Method in brief: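 Cytotoxicity read as ATP loss (CellTiter-Glo luminescence) after 40 hr compound exposure of HepG2, 1500 cells/well, 37 °C. AC50 by Hill equation; 0% set by DMSO, 100% inhibition by 100 uM tamoxifen.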

[12] = Cell Viability - MRC5 (AID 434; calls by dose curve;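 further: potency means the concentration at half of the fitted maximal effect; potency reflects cytotoxicity seen as loss of intracellular ATP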); details: MRC5 lung fibroblast viability, qHTS
Method in brief: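 MRC5 normal human lung fibroblasts, 1500 cells/well, exposed to compound for 40 hr at 37 C. Cellular ATP was read by CellTiter-Glo luminescence; data normalized to DMSO and 100 uM tamoxifen, with AC50 from Hill fits.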

[13] = Cell Viability - N2a (AID 540; active means well fitted curve in the direction sought with a large enough effect; an effect the other way counts as inactive or inconclusive;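 further: plate controls were DMSO alone for no effect and tamoxifen control for full effect; nearly all actives have a fitted effect of over 45% in size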)
Method in brief: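 Mouse neuroblastoma N2a cells, 1500/well, exposed to compounds 40 h at 37 °C in complete medium. Viability measured as cellular ATP by CellTiter-Glo luminescence; AC50 from Hill fits of concentration-response.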

[14] = Cell Viability - NIH 3T3 (AID 541; active means well fitted curve in the direction sought with a large enough effect; an effect the other way counts as inactive or inconclusive;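 further: plate controls were DMSO alone for no effect and tamoxifen positive control for full effect; nearly all actives have a fitted effect of over 25% in size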); details: NIH 3T3 cell viability, qHTS; activity change, negative = cytotoxicity: at 92.2 µM (top of the series)
Method in brief: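 Mouse NIH 3T3 fibroblasts, 1000 cells/well, rested 5 hr at 37 °C, then exposed to compound for 40 hr at 37 °C in complete medium. Viability read as intracellular ATP by CellTiter-Glo luminescence; AC50 from Hill-equation fits of concentration-response data.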

[15] = Cell Viability - HUV-EC-C (AID 542; active means well fitted curve in the direction sought with a large enough effect; an effect the other way counts as inactive or inconclusive; further: on the % scale 0 is the no-effect control and ±100 the full control effect; nearly all actives have a fitted effect of over 35% in size)
Method in brief: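 HUV-EC-C human vascular endothelial cells, 1000/well, exposed to compound for 40 hr at 37 °C in complete medium. Intracellular ATP was read by CellTiter-Glo luminescence. AC50 came from Hill-equation fits of concentration-response data.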

[16] = Cell Viability - SH-SY5Y (AID 544; active means well fitted curve in the direction sought with a large enough effect; an effect the other way counts as inactive or inconclusive;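 further: 0% = DMSO alone and -100% = 100 µM tamoxifen; nearly all actives have a fitted effect of over 55% in size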); details: SH-SY5Y neuroblastoma cell viability; viability change, negative = cytotoxic: at 92.2 µM (top of the series)
Method in brief: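 SH-SY5Y human neuroblastoma cells (1500/well) incubated 5 h, then compound-treated 40 h at 37 °C in complete medium. Viability read as intracellular ATP by CellTiter-Glo luminescence after 20 min; AC50 from Hill-equation fits of qHTS concentration-response.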

[17] = Cell Viability - Renal Proximal Tubule (AID 545; active means well fitted curve in the direction sought with a large enough effect; an effect the other way counts as inactive or inconclusive;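 further: 0% = DMSO only and -100% = 100 µM tamoxifen; nearly all actives have a fitted effect of over 40% in size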)
Method in brief: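 Viability taken as intracellular ATP (CellTiter-Glo luminescence) after 40 hr, 37 °C compound treatment of primary proximal tubule cells from rat kidney, 1000 cells/well; Hill-equation fits of qHTS concentration-response data gave AC50.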

[18] = Cell Viability - Mesenchymal (AID 546; active means well fitted curve in the direction sought with a large enough effect; an effect the other way counts as inactive or inconclusive;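 further: cells exposed to compound for 40 hours before reading; 0% = DMSO only and -100% = 100 µM tamoxifen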)
Method in brief: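 Human kidney mesenchymal cells from normal renal glomeruli, 1000 cells/well, rested 5 hr at 37 °C, then treated 40 hr at 37 °C in complete medium. Cellular ATP read by CellTiter-Glo luminescence; AC50 from Hill-equation fits.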

[19] = Cell Viability - H-4-II-E (AID 543; active means well fitted curve in the direction sought with a large enough effect; an effect the other way counts as inactive or inconclusive; further: on the % scale 0 is the no-effect control and ±100 the full control effect; nearly all actives have a fitted effect of over 35% in size)
Method in brief: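 Rat hepatoma H-4-II-E cells, 1500 per well, treated 40 h at 37 °C in complete medium. Cellular ATP read by CellTiter-Glo luminescence; AC50 from Hill fits of concentration-response.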

Sequence of Cytochrome P450 1A2 (Homo sapiens) (P05177 whole entry, looked up): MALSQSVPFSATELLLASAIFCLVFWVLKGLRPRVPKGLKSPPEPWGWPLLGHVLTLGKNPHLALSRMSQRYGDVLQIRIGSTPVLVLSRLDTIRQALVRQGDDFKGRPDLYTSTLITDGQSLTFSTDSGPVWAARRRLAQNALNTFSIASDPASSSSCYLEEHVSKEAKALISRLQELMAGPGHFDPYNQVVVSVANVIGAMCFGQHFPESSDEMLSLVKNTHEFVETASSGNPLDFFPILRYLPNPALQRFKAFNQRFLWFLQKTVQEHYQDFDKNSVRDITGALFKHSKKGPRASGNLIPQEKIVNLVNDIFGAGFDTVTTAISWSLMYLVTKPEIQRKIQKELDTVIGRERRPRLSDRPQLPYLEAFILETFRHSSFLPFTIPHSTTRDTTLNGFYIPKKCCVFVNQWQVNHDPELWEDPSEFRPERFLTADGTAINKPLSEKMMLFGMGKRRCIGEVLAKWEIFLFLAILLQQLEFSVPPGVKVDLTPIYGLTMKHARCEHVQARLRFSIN
Sequence of Glucocorticoid receptor (Homo sapiens) (P04150 whole entry, looked up, the tested form may be a part): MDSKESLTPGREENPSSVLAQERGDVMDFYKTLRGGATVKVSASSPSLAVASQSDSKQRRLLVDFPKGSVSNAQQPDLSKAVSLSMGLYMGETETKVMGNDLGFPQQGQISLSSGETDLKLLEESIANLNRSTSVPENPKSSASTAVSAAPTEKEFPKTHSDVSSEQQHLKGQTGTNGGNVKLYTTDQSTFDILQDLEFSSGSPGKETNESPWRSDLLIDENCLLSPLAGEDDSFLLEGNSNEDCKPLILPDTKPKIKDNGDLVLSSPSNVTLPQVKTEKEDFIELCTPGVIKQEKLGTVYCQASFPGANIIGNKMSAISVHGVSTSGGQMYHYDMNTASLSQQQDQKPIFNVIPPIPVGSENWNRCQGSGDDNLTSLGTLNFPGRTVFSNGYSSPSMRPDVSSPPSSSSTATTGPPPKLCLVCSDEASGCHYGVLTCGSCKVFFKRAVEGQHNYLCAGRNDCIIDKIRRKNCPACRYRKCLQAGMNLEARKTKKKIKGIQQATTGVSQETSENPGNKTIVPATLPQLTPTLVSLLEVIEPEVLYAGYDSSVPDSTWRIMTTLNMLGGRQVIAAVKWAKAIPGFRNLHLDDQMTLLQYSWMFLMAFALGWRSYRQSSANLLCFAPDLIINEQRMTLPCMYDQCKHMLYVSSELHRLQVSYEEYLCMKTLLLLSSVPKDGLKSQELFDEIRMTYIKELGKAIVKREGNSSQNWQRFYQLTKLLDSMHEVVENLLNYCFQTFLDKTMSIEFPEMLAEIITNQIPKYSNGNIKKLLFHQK

N=C(N)N1CCc2ccccc2C1
inactive: outcome [1] | Potency [2] | activity change, negative = inhibition [3] -7.74% | outcome [4] | Potency [5] > 20.6 µM | Potency [6] > 20.6 µM | Potency [7]

Cc1c(-c2ccccc2)oc2c(C(=O)OCCN3CCCCC3)cccc2c1=O
active: Potency [2] 6.31 µM
inactive: outcome [1] | activity change, negative = inhibition [3] -3.52% | outcome [4] | Potency [5] > 20.6 µM | Potency [6] > 20.6 µM | Potency [7]

O=C(O)CCNC(=O)c1ccccc1
inactive: outcome [1] | activity change, negative = inhibition [3] 3.54% | outcome [4] | Potency [5] > 20.6 µM

NS(=O)(=O)Cc1noc2ccccc12
inactive: outcome [1] | Potency [2] | activity change, negative = inhibition [3] -5.42% [at 38 µM] | outcome [4] | Potency [5] > 46 µM | Potency [6] > 46 µM | Potency [7]

Nc1ccc(C(=O)NCC(=O)O)cc1
inactive: outcome [1] | Potency [2] | activity change, negative = inhibition [3] 3.72% | outcome [4] | Potency [5] > 20.6 µM | Potency [6] > 20.6 µM

CCOc1ccc(NC(C)=O)cc1
inactive: outcome [1] | Potency [8] > 92 µM | Potency [9] > 92 µM | Potency [10] > 92 µM | Potency [11] > 92 µM | Potency [12] > 92 µM | activity change, negative = inhibition [3] 3.42% | outcome [4] | Potency [5] > 20.6 µM | Potency [6] > 20.6 µM | Potency [7] | Potency [13] | activity change, negative = cytotoxicity [14] -21.8% | outcome [15] | viability change, negative = cytotoxic [16] -11.1% | outcome [17] | outcome [18]

Cc1cc(-c2ccccc2)nnc1NCCN1CCOCC1
inactive: outcome [1] | activity change, negative = inhibition [3] -10.7% and -25.7% | outcome [4] | Potency [7]
active: Potency [2] 10 µM

COc1cc(N)c(Cl)cc1C(=O)NC1CCN(Cc2ccccc2)CC1
active: Potency [2] 12.6 µM
inactive: outcome [1] | activity change, negative = inhibition [3] -14.7% | outcome [4] | Potency [5] > 20.6 µM | Potency [6] > 20.6 µM | Potency [7]

CCN(CC)CCNC(=O)c1cc(Br)c(N)cc1OC
active: Potency [2] 10 µM
inactive: outcome [1] | outcome [4] | Potency [7]

CCOC(=O)c1ccc(N)cc1
inactive: outcome [1] | activity change, negative = inhibition [3] -2.56% | outcome [4] | Potency [5] > 20.6 µM | Potency [6] > 20.6 µM | Potency [7]
active: Potency [2] 2 µM

O=C1C(O)=C(O)C(=O)C(O)=C1O
inactive: outcome [1] | Potency [2] | activity change, negative = inhibition [3] -6.65% | outcome [4] | Potency [5] > 20.6 µM | Potency [6] > 20.6 µM | Potency [7]

CCCc1ncc(C[n+]2ccccc2C)c(N)n1
inactive: outcome [1] | Potency [2] | activity change, negative = inhibition [3] -11.4% | outcome [4] | Potency [5] > 20.6 µM | Potency [6] > 20.6 µM | Potency [7]

C[N+]1(C)CCC(=C(c2ccccc2)c2ccccc2)CC1
inactive: outcome [1] | Potency [2] | outcome [4] | Potency [5] > 20.6 µM | Potency [6] > 20.6 µM | Potency [7]

CC[N+](C)(CC)CCOC(=O)C(O)(c1ccccc1)C1CCCCC1 (centres undefined)
active: activity change, negative = inhibition [3] -95.5%
inactive: outcome [1] | outcome [4] | Potency [5] > 20.6 µM

CCCN(CCC)S(=O)(=O)c1ccc(C(=O)O)cc1
inactive: outcome [1] | Potency [2] | Potency [8] > 92 µM | Potency [9] > 92 µM | Potency [10] > 92 µM | Potency [11] > 92 µM | Potency [12] > 92 µM | activity change, negative = inhibition [3] 1.18% and -1.81% | outcome [4] | Potency [5] > 20.6 µM | Potency [6] > 20.6 µM | Potency [7] | Potency [13] | activity change, negative = cytotoxicity [14] -2.58% | outcome [15] | Potency [19] | viability change, negative = cytotoxic [16] -4.3% | outcome [17] | outcome [18]
